Results from PubChem BioAssay (Tox21).
Results filed as inconclusive are left out. Some compounds were tested as several samples or in several runs, with calls that do not always agree. Calls of active or inactive are those of the source. Unless noted, the call rests on the fitted dose curve; in most records, active means well fitted curve in the direction sought with a large enough effect in the repeat runs; inconclusive means weak or mixed curves; inactive means no such curve, though single readings can be large; an effect the other way counts as inactive or inconclusive.

Assays:
[1] = biological target: Retinoic acid receptor RXR-alpha (Homo sapiens) (UniProt P19793); test: qHTS assay to identify small molecule agonists of the RXR signaling pathway (AID 1159527; calls by dose curve; further: nearly all actives have a fitted effect of over 35% in size)
Sequence of Retinoic acid receptor RXR-alpha (Homo sapiens) (P19793 whole entry, looked up): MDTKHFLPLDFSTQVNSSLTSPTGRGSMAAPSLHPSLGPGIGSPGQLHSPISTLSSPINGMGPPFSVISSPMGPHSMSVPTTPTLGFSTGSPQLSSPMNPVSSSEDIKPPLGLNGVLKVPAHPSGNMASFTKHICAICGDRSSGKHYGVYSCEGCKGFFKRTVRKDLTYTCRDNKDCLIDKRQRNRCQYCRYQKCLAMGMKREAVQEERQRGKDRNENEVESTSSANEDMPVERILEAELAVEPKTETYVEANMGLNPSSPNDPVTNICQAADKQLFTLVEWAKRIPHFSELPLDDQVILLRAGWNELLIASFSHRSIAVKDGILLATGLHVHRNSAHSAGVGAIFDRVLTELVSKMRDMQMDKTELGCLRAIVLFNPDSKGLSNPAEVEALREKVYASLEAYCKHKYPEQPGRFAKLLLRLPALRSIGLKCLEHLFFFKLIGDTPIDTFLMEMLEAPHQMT
Outline: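 Agonist mode; 9-cis retinoic acid positive control. HEK 293T UAS-bla reporter cells, 2% charcoal-stripped FBS, 16 hr compound exposure at 37 C/5% CO2. LiveBLAzer B/G FRET substrate 2 hr RT; ex 405, em 460/530 nm.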

[2] = qHTS assay to identify small molecule agonists of the RXR signaling pathway - cell viability counter screen (AID 1159529); further: nearly all actives have a fitted effect of over 50% in size; further: potency means the concentration at half of the fitted maximal effect
Outline: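 Luminescence from CellTiter-Glo (30 min, RT) measured viability in the same wells as the beta-lactamase reporter readout. Cells: GeneBLAzer RXR-alpha HEK 293T, 2% charcoal-stripped FBS. Compound exposure 16 hr, 37 C.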

[3] = qHTS assay to identify small molecule antagonists of the retinoid acid receptor (RAR) signaling pathway - cell viability counter screen (AID 1159551); further: nearly all actives have a fitted effect of over 35% in size
Outline: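 C3RL4 cells were seeded overnight at 37 C, then treated with compounds plus 1 uM (final) retinol for 6 h at 37 C. Viability was read as ATP by CellTiter-Glo luminescence after 30 min at room temperature.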

[4] = qHTS assay to identify small molecule antagonists of the retinoic acid receptor (RAR) signaling pathway (AID 1159552; further: nearly all actives have a fitted effect of over 50% in size)
Outline: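 Luminescence from a RARE luciferase reporter in C3RL4 cells served as read-out. Cells received compounds together with 1 uM final retinol and incubated 6 hr at 37 C before detection reagent was added for 30 min at room temperature.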

[5] = qHTS assay to identify small molecule agonists of the retinoic acid receptor (RAR) signaling pathway (AID 1159553)
Outline: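 C3RL4 cells carrying a RARE luciferase reporter were plated overnight at 37 C, then exposed to compounds in DMSO for 6 hr at 37 C and 5% CO2. Luminescence was read 30 min after luciferase reagent addition at room temperature.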

[6] = qHTS assay to identify small molecule antagonists of the estrogen related receptor (ERR) signaling pathway from Tox21 library - cell viability counter screen (AID 1224834); further: nearly all actives have a fitted effect of over 30% in size
Outline: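 ERR reporter cells were plated 6 h before compound addition, then exposed to test compounds in DMSO for 17.5 h at 37 C. Viability was read as CellTiter-Fluor fluorescence after a 30-minute incubation at 37 C.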

[7] = biological target: Luciferin 4-monooxygenase (Photinus pyralis) (UniProt P08659); test: qHTS assay to identify small molecule inhibitors of firefly luciferase (AID 1224835); further: series mostly up to about 120 µM; nearly all actives have a fitted effect of over 25% in size
Sequence of Luciferin 4-monooxygenase (Photinus pyralis) (P08659 whole entry, looked up): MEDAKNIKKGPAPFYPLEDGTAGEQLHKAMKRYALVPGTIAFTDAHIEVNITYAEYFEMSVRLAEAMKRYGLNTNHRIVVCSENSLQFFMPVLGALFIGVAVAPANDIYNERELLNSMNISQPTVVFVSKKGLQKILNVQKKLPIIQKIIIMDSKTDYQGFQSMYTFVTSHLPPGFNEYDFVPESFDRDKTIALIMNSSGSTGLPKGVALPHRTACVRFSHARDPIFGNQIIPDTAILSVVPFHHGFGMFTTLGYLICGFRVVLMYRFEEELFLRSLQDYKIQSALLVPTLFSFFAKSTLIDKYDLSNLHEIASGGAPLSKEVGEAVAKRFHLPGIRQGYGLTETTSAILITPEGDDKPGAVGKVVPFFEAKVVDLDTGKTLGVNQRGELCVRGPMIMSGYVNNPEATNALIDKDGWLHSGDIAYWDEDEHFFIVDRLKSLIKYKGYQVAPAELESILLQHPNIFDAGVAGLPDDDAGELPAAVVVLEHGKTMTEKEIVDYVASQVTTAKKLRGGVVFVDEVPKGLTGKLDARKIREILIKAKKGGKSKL
Outline: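 Quantitative HTS format; KM concentrations of both substrates. Purified P. pyralis FLuc activity quantified from luminescence images.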

[8] = qHTS assay to identify small molecule agonists of the constitutive androstane receptor (CAR) signaling pathway - cell viability counter screen (AID 1224836); further: nearly all actives have a fitted effect of over 45% in size; further: potency means the concentration at half of the fitted maximal effect
Outline: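 Viability read-out: CellTiter-Fluor fluorescence after 23 h compound exposure at 37 C/5% CO2 in double-stable HepG2-CYP2B6-hCAR cells, with PK11195 present at 0.75 uM final; compounds tested in 15-point titration.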

[9] = qHTS assay to identify small molecule antagonists of the constitutive androstane receptor (CAR) signaling pathway - cell viability counter screen (AID 1224837); further: nearly all actives have a fitted effect of over 45% in size; further: potency means the concentration at half of the fitted maximal effect
Outline: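 HepG2 cells stably expressing hCAR and a CYP2B6-2.2kb reporter were plated and pre-incubated 4 hr at 37 C/5% CO2, then given compounds at 15 concentrations plus 50 nM CITCO (final). After 23 hr, viability was read by CellTiter-Fluor fluorescence.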

[10] = biological target: Nuclear receptor subfamily 1 group I member 3 (Homo sapiens) (UniProt Q14994); test: qHTS assay to identify small molecule antagonists of the constitutive androstane receptor (CAR) signaling pathway (AID 1224838); further: nearly all actives have a fitted effect of over 40% in size; further: potency means the concentration at half of the fitted maximal effect
Sequence of Nuclear receptor subfamily 1 group I member 3 (Homo sapiens) (Q14994 whole entry, looked up): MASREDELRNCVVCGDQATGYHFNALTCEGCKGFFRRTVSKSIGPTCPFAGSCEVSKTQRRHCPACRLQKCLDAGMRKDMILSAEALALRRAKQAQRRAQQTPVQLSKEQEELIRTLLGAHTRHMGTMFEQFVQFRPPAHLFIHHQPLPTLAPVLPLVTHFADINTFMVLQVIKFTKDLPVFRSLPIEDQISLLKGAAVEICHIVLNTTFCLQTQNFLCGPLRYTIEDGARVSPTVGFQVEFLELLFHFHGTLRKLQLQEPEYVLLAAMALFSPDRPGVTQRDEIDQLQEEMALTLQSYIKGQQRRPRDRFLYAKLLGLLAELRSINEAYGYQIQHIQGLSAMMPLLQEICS
Outline: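 HepG2 cells stably co-transfected with hCAR and a CYP2B6-2.2kb luciferase reporter were seeded 4 h before compound addition at 15 concentrations. Cells were stimulated with 50 nM CITCO (final) for 24 h at 37 C; luciferase luminescence was then read.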

[11] = qHTS assay to identify small molecule antagonists of the estrogen related receptor signaling pathway with the pleiotropic PPARgamma coactivator (PGC) from Tox21 10K library - cell viability counter screen (AID 1224840; active means well fitted cell-killing curve with a large enough effect in the repeat runs, not every such curve was filed as active; further: nearly all actives have a fitted effect of over 40% in size; further: potency means the concentration at half of the fitted maximal effect)
Outline: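 PGC/ERR cells were seeded at 2,000 cells/well and left 6 hours at 37 C/5% CO2 before pin-tool addition of compounds in DMSO. After 17.5 hours at 37 C, CellTiter-Fluor was added and fluorescence read 30 minutes later.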

[12] = qHTS assay to identify small molecule antagonists of the estrogen related receptor signaling pathway with the pleiotropic PPARgamma coactivator (PGC) from Tox21 10K library (AID 1224841; call rule not given here; further: actives are mostly falling curves and most rising ones were filed inactive; nearly all actives have a fitted effect of over 50% in size; further: potency means the concentration at half of the fitted maximal effect)
Outline: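 PGC/ERR reporter cells were seeded at 2,000 cells/well and held 6 hours at 37 C/5% CO2 before pin-tool addition of compounds in DMSO. After 18 hours at 37 C, One-Glo was added and luminescence read after 30 minutes at room temperature.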

[13] = qHTS assay to identify small molecule agonists of the estrogen related receptor signaling pathway with the pleiotropic PPARgamma coactivator (PGC) from Tox21 10K library (AID 1224842); further: nearly all actives have a fitted effect of over 15% in size
Outline: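 PGC/ERR reporter cells (NTP line) were seeded 2,000 per well, rested 6 h at 37 C/5% CO2, then pin-dosed with compounds in DMSO for 18 h at 37 C; luciferase read by One-Glo luminescence after 30 min at room temperature.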

[14] = biological target: Nuclear receptor subfamily 1 group I member 3 (Homo sapiens) (UniProt Q14994); test: qHTS assay to identify small molecule agonists of the constitutive androstane receptor (CAR) signaling pathway (AID 1224839);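 further: HepG2 cells stably carrying human CAR and a CYP2B6 luciferase reporter; series mostly up to about 92 µM; nearly all actives have a fitted effect of over 15% in size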
Outline: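 Luminescence read-out (ONE-Glo, 30 min, room temperature) from double-stable HepG2-CYP2B6-hCAR cells exposed 24 h to 15-point compound series in presence of 0.75 uM PK11195 final.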

Measured: Potency

CNC(C)Cc1ccccc1OC (stereo unspecified)
not listed: [12] | [13] | [14]
inactive: all other assays above

CC(=O)NC1CCSC1=O (stereo unspecified)
not listed: [10] | [14]
inactive: all other assays above

CN1C(=O)NC(=O)C(C)(C2=CCCCC2)C1=O (stereo unspecified)
inactive: [1] | [2] | [3] | [4] | [5] | [7] | [9] | [11]

Brc1ccccc1
not listed: [6] | [12] | [13]
inactive: all other assays above

O=[N+]([O-])c1ccccc1CCl
not listed: [4] | [5] | [12] | [13] | [14]
inactive: all other assays above

CC/C(=N\OC/C=C/Cl)C1=C(O)CC(C2CCOCC2)CC1=O (stereo unspecified)
not listed: [4] | [5]
inactive: all other assays above

N#C/C(N)=C(/N)C#N
not listed: [5] | [14]
inactive: all other assays above

O=NN1CCNCC1
not listed: [6] | [7] | [12] | [13] | [14]
inactive: all other assays above

CN(N=O)c1ccc([N+](=O)[O-])cc1
not listed: [6] | [8] | [12] | [13] | [14]
inactive: all other assays above

C=CC(C)=O
inactive: [1] | [2] | [3] | [7] | [8] | [9] | [11] | [12]

Clc1cc(Cl)c(Cl)c(Cl)c1
not listed: [6] | [12] | [13]
inactive: all other assays above

Brc1ccc(Oc2ccccc2)cc1
inactive: [1] | [3] | [7] | [9] | [11] | [12]
31.7 µM (active) and inactive: [2]

O=[Se]=O
active: [8] 21.5 µM | [9] 21.5 µM | [10] 27.1 µM | [11] 17.1 µM | [12] 13.6 µM
not listed: [6] | [7]
inactive: all other assays above
